Measurements from PubChem BioAssay (EPA / NIEHS).
Records with an inconclusive call do not appear. The source made the active and inactive calls. The calls were made as follows: active = hit-call score of the fitted dose curve at least 0.9, where 1 is the maximum; inconclusive = response in the unintended direction; inactive = score below 0.9.

Assays:
[1] = TOX21_p53_BLA_p2_viability: Viability Assessment in the Tox21 HCT-116 p53 Agonism Beta-lactamase Assay, Phase 2 (AID 2283591);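 also: actives lower the ATP signal meaning cytotoxicity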
How it was run: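 Cytotoxicity readout: CellTiter-Glo ATP luminescence, 30 min at room temperature, after the beta-lactamase read. Cells were HCT116 exposed 16 h at 37C to compounds pin-transferred at 217-fold dilution from DMSO stocks.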

[2] = target: Cellular tumor antigen p53 (Homo sapiens) (UniProt P04637); test: TOX21_p53_BLA_p2_ratio: Tox21 HCT-116 p53 Agonism Beta-lactamase Assay, Ratio, Phase 2 (AID 2283592)
How it was run: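 Readout: blue/green (460/530 nm) FRET emission ratio after 2 h CCF4-AM loading at room temperature, excitation 405 nm. HCT116 p53 bla cells, 16 h compound exposure at 37C, 5% CO2; agonist direction fitted against DMSO baseline.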

[3] = TOX21_p53_BLA_p3_viability: Viability Assessment in the Tox21 HCT-116 p53 Agonism Beta-lactamase Assay, Phase 3 (AID 2283593);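 also: cells exposed to compound for 16 h before reading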
How it was run: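 Cellular ATP was quantified by CellTiter-Glo luminescence, read after 30 min at room temperature. Beforehand, HCT116 cells (4000/well) received compound 5 h post-seeding, 217-fold diluted from DMSO, then incubated 16 h at 37C.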

[4] = target: Cellular tumor antigen p53 (Homo sapiens) (UniProt P04637); test: TOX21_p53_BLA_p3_ratio: Tox21 HCT-116 p53 Agonism Beta-lactamase Assay, Ratio, Phase 3 (AID 2283596)
How it was run: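 Cells were seeded at 4000/well, rested 5 h at 37C, then dosed with DMSO compound solutions (217-fold dilution) for 16 h. CCF4-AM substrate was loaded for 2 h at room temperature, and the 460/530 nm emission ratio was fitted for gain of signal versus DMSO.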

[5] = TOX21_p53_BLA_p4_viability: Viability Assessment in the Tox21 HCT-116 p53 Agonism Beta-lactamase Assay, Phase 4 (AID 2283597);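 also: hits lower the luminescence signal meaning cytotoxicity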
How it was run: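 ATP content by CellTiter-Glo luminescence, 30 min RT, read after the beta-lactamase ratio step. Cells: HCT116, 4000/well, compound added after 5 h, exposure 16 h at 37C. Signal loss = reduced viability.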

[6] = target: Cellular tumor antigen p53 (Homo sapiens) (UniProt P04637); test: TOX21_p53_BLA_p5_ratio: Tox21 HCT-116 p53 Agonism Beta-lactamase Assay, Ratio, Phase 5 (AID 2283599)
How it was run: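 Beta-lactamase reporter ratio (blue 460 nm over green 530 nm, 405 nm excitation) after 2 h CCF4-AM loading, in HCT-116 cells exposed 16 h at 37 C to compounds pinned at 217-fold dilution. Increases relative to DMSO baseline scored.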

[7] = TOX21_p53_BLA_p5_viability: Viability Assessment in the Tox21 HCT-116 p53 Agonism Beta-lactamase Assay, Phase 5 (AID 2283600)
How it was run: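 ATP luminescence (CellTiter-Glo, 30 min, RT) served as the viability read-out, with loss of signal indicating cytotoxicity. Compounds in DMSO were pinned at a 217-fold dilution onto 4000 cells/well and incubated 16 h, 37C.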

[8] = target: Cellular tumor antigen p53 (Homo sapiens) (UniProt P04637); test: TOX21_p53_BLA_p4_ratio: Tox21 HCT-116 p53 Agonism Beta-lactamase Assay, Ratio, Phase 4 (AID 2283601)
How it was run: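 Signal is the blue/green (460nm/530nm) ratio of cleaved versus uncleaved CCF4-AM substrate, read after 2 h substrate loading. Cells were HCT116 carrying the p53-responsive beta-lactamase reporter, dosed 16 h at 37C, 5% CO2; CellTiter-Glo measured in parallel.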

[9] = target: PGR (gene 5241) (UniProt P06401); test: TOX21_PR_BLA_Followup_Antagonist_ratio: Tox21 HEK293 Progesterone Receptor (PR) Antagonism Beta-lactamase Follow-Up Assay, Ratio (AID 2283934);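 also: PR-UAS-bla HEK293T cells stimulated with 1 nM R5020 agonist for 16 hr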
How it was run: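 Readout is the blue/green (ch2/ch1) substrate cleavage ratio after 2 hours at room temperature, following 16 hr co-treatment of PR-bla HEK293T cells with compound and 1nM promegestone. Multiplexed CellTiter-Glo viability flags cytotoxicity; DMSO baseline.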

[10] = TOX21_PR_BLA_Followup_Agonist_viability: Viability Assessment in the Tox21 HEK293 Progesterone Receptor (PR) Agonism Beta-lactamase Follow-Up Assay (AID 2283935);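 also: signal loss means lower viability so actives are cytotoxic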
How it was run: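 Run multiplexed with the beta-lactamase FRET read, this endpoint measures ATP by CellTiter-Glo luminescence (30 min, room temperature). PR-UAS-bla HEK293T cells received compound 6 hr after plating and were then incubated 16 hr at 37C in 2% stripped serum.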

[11] = TOX21_PR_BLA_Followup_Antagonist_viability: Viability Assessment in the Tox21 HEK293 Progesterone Receptor (PR) Antagonism Beta-lactamase Follow-Up Assay (AID 2283936);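 also: cells exposed to compound with R5020 agonist for 16 h; hits lower the luminescence signal meaning cytotoxicity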
How it was run: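 PR-UAS-bla HEK293T cells in medium with 2% charcoal-stripped FBS were treated with compounds plus R5020 for 16 hr at 37C. After the beta-lactamase read, CellTiter-Glo was added to the same wells and luminescence read after 30 min at room temperature.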

[12] = target: PGR (gene 5241) (UniProt P06401); test: TOX21_PR_LUC_Followup_Antagonist: Tox21 HEK293 Progesterone Receptor (PR) Antagonism Luciferase Follow-Up Assay (AID 2283938);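 also: curve fitted upward as signal gain over DMSO baseline despite antagonist label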
How it was run: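 Luminescence from ONE-Glo reagent, measured after 30 min at room temperature, served as readout. Cells (HEK293 carrying PR-A-luc) had been treated 16 h at 37C with DMSO-dissolved compounds. Activity was fitted against DMSO controls.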

[13] = TOX21_PR_LUC_Followup_Antagonist_viability: Viability Assessment in the Tox21 HEK293 Progesterone Receptor (PR) Antagonism Luciferase Follow-Up Assay (AID 2283940)
How it was run: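 Viability counter-readout: cellular ATP measured by luciferase luminescence after 16 h compound exposure at 37C of HEK293-PR-A-luc cells, which had been cultured in charcoal-stripped serum and seeded 5 h beforehand.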

[14] = target: Thyroid hormone receptor alpha (Rattus norvegicus) + Thyroid hormone receptor beta (Rattus norvegicus) (UniProt P18113+P63059); test: TOX21_TR_LUC_GH3_Antagonist_Followup: Tox21 GH3 Thyroid Hormone Receptor Antagonism Luciferase Follow-Up Assay (AID 2283942)
How it was run: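 Loss of T3-driven (1.0 nM final) reporter activity in GH3 cells was read by ONE-Glo luminescence after 24 h incubation at 37C; 15-point compound series spanned 92 uM to 5nM final, 1,500 cells/well.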

[15] = target: THRA (gene 7067) (UniProt P10827); test: TOX21_TRA_COA_Antagonist_Followup_ratio: Tox21 Thyroid Hormone Receptor alpha Antagonism through Coactivator Recruitment Follow-Up Assay, Ratio (AID 2283953)
How it was run: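 GST-TRα LBD 2.5 nM, BSA 0.10%, + cpd; then FITC-SRC-2 peptide 200 nM + Tb-anti-GST Ab 2 nM. TR-FRET ratio 520/495 nm. Norm: DMSO = 0%, T3 = 100%.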

[16] = target: THRB (gene 7068) (UniProt P10828); test: TOX21_TRB_BLA_Antagonist_Followup_ratio: Tox21 Thyroid Hormone Receptor beta Antagonism Beta-lactamase (BLA) Follow-Up Assay, Ratio (AID 2283958)
How it was run: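 Beta-lactamase reporter ratio (460/530 nm, CCF4-AM substrate, 2 h room temperature) was read in TRb-bla HEK293T cells after 18 h compound treatment (11 concentrations, triplicate) at 37C in 2% charcoal-stripped FBS medium. Loss of signal fitted against DMSO.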

[17] = TOX21_TRB_BLA_Antagonist_Followup_viability: Viability Assessment in the Tox21 Thyroid Hormone Receptor beta Antagonism Beta-lactamase (BLA) Follow-Up Assay (AID 2283961)
How it was run: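 Viability read as CellTiter-Glo ATP luminescence (loss of signal = cytotoxicity) in the same plates as the TRβ-bla readout. TRβ-LBD/GAL4 UAS-bla HEK293T cells were exposed to compounds, 11 concentrations in triplicate, for 18 h at 37C/5% CO2.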

[18] = target: THRB (gene 7068) (UniProt P10828); test: TOX21_TRB_COA_Antagonist_Followup_ratio: Tox21 Thyroid Hormone Receptor beta Antagonism through Coactivator Recruitment Follow-Up Assay, Ratio (AID 2283967)
How it was run: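 Coactivator recruitment to the GST-tagged TRb ligand-binding domain (5.0 nM) was read as the 520/495 nm TR-FRET ratio, using 200 nM fluorescein SRC-2 peptide and 2 nM terbium anti-GST. Scaled between DMSO and T3 wells; loss of signal fitted.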

[19] = target: Retinoic acid receptor RXR-alpha (Homo sapiens) (UniProt P19793); test: TOX21_TR_RXR_BLA_Antagonist_Followup_ratio: Tox21 Thyroid Hormone Receptor beta Retinoid X Receptor alpha (RXRa) Antagonism Beta-lactamase (BLA) Follow-Up Assay, Ratio (AID 2283972)
How it was run: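 Beta-lactamase reporter readout as cleaved/uncleaved substrate ratio (460:530 nm) after 2 h substrate loading at room temperature. GAL4-RXRa bla HEK293T cells were exposed 16 h at 37C to 11-point compound series; loss of signal scored against DMSO baseline.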

[20] = TOX21_TR_RXR_BLA_Antagonist_Followup_viability: Viability Assessment in the Tox21 Thyroid Hormone Receptor beta Retinoid X Receptor alpha (RXRa) Antagonism Beta-lactamase (BLA) Follow-Up Assay (AID 2283979)
How it was run: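 Follow-up compounds (11 concentrations, triplicate) were incubated 16 h at 37C/5% CO2 with HEK293T RXRa-bla cells seeded at 2,500/well in charcoal-stripped-serum medium. ATP content by CellTiter-Glo luminescence gave viability; curves fitted in both directions against DMSO.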

Measured: AC50

Chain of PGR (gene 5241) (P06401 whole entry, looked up): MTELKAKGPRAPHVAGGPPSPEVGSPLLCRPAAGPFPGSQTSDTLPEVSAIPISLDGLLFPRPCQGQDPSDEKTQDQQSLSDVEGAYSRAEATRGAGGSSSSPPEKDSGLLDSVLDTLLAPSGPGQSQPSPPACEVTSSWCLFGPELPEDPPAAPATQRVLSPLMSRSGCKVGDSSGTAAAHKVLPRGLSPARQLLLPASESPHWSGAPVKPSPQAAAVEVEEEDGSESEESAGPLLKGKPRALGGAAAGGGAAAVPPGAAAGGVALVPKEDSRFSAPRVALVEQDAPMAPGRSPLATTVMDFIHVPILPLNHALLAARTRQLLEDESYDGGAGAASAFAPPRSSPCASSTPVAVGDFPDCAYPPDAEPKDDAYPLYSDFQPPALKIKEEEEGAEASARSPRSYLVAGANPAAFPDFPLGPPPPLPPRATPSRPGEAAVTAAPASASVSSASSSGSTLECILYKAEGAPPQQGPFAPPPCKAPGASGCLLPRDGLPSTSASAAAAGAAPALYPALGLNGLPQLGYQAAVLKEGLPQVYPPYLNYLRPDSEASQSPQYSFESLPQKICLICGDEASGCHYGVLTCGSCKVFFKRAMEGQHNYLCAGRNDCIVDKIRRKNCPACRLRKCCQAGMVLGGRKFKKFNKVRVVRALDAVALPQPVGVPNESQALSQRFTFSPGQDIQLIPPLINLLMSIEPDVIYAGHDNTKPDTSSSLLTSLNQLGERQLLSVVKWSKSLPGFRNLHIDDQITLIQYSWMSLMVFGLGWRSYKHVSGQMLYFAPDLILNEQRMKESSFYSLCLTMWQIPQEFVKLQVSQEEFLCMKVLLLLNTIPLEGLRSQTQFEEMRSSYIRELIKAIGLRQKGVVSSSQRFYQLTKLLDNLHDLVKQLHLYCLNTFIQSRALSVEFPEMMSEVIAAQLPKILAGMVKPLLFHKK
Chain of Cellular tumor antigen p53 (Homo sapiens) (P04637 whole entry, looked up): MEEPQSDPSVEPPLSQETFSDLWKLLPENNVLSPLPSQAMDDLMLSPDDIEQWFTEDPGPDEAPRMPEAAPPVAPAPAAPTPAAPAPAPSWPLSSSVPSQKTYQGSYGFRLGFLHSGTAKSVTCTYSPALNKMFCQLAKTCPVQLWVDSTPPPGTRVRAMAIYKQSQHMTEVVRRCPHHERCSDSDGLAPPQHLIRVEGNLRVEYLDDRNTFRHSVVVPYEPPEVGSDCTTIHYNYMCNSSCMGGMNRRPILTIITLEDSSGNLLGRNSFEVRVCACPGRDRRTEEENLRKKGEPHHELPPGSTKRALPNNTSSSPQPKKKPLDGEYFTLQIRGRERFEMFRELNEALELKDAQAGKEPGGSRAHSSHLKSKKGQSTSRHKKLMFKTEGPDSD
Chain of THRB (gene 7068) (P10828 whole entry, looked up, the tested form may be a part): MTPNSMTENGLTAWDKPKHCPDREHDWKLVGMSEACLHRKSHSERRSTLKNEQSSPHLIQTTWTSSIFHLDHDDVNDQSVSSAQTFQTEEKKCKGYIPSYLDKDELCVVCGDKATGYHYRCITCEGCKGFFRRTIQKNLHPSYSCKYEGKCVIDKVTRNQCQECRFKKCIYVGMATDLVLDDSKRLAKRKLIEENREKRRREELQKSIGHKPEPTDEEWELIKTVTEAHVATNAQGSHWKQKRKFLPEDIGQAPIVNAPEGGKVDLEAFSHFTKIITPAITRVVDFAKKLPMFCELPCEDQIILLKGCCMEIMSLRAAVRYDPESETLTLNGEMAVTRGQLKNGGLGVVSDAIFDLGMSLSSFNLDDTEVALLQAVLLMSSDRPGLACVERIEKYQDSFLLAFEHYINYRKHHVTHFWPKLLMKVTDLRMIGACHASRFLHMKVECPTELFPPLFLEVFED
Chain of THRA (gene 7067) (P10827 whole entry, looked up, the tested form may be a part): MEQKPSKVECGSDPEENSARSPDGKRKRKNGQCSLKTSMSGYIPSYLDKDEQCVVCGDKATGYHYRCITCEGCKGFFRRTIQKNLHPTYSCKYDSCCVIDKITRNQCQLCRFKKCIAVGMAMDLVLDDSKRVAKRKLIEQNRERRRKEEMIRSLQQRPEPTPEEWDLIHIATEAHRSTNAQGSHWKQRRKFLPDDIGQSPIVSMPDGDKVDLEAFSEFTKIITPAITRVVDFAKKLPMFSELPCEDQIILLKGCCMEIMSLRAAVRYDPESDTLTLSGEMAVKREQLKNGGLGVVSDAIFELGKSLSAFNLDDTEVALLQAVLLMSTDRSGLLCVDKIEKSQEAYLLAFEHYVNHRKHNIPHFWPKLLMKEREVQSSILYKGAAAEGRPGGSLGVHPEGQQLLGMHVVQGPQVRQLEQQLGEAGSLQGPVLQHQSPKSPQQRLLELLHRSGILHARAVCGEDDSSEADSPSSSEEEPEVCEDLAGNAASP
Chain of Retinoic acid receptor RXR-alpha (Homo sapiens) (P19793 whole entry, looked up, the tested form may be a part): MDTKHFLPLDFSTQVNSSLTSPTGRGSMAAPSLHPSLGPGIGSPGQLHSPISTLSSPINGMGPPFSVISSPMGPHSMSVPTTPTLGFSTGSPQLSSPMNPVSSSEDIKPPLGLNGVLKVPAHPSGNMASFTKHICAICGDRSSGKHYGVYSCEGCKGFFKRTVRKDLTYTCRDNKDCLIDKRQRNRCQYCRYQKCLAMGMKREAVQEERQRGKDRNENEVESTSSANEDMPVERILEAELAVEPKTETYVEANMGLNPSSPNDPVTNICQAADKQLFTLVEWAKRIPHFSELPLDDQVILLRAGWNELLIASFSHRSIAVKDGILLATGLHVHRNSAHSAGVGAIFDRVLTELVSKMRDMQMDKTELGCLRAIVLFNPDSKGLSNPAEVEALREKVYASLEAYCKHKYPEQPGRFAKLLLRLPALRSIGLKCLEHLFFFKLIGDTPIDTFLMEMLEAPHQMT

C[C@@H]1CCC2[C@@H](C)[C@@H](O)O[C@@H]3O[C@@]4(C)CC[C@@H]1[C@@]23OO4 (some centres not stated)
inactive: [1] | [2] | [3] | [4] | [5] | [6] | [7] | [8]

Oc1ccc(N=Nc2ccccc2)cc1
inactive: [1] | [7] | [10] | [11] | [12] | [13]
active: [2] 87.4 µM | [3] 75 µM | [4] 87.5 µM | [5] 75.7 µM | [6] 74.7 µM | [8] 87.8 µM | [9] 27.5 µM

COc1ccc(C(=O)CC(=O)c2ccc(C(C)(C)C)cc2)cc1
active: [2] 18.5 µM
inactive: [1] | [3] | [4] | [5] | [6] | [7] | [8]

CCCCCCOc1ccc(C(=N)N(CCCC)CCCC)c2ccccc12
active: [1] 23 µM | [2] 32.7 µM | [3] 23 µM | [4] 36.4 µM | [5] 10.1 µM | [6] 29.5 µM | [7] 23 µM | [8] 19.9 µM

COc1ccc(S(=O)(=O)Nc2nnc(CC(C)C)s2)cc1
inactive: [1] | [2] | [3] | [4] | [5] | [6] | [7] | [8]

CCCCCC[C@@H](CCC)C(=O)O
inactive: [1] | [2] | [3] | [4] | [5] | [6] | [7] | [8]

Cc1cc(-n2c(=O)[nH]c(=O)n(C)c2=O)ccc1Oc1ccc(S(=O)(=O)C(F)(F)F)cc1
inactive: [1] | [2] | [3] | [4] | [5] | [6] | [7] | [8]

CC(=O)Oc1ccc2c(c1)CC[C@@H]1[C@@H]2CC[C@]2(C)[C@@H](O)CC[C@@H]12
inactive: [1] | [2] | [3] | [4] | [5] | [6] | [7] | [8] | [10] | [11]
active: [9] 0.846 µM | [12] 0.449 µM

CC(C)=CCC1=C(O)c2ccccc2C(=O)C1=O
active: [2] 1.36 µM | [4] 1.27 µM | [6] 1.74 µM | [8] 2.71 µM | [18] 31.3 µM
not listed: [9] | [10] | [11] | [12] | [13]
inactive: all other assays above

O=C(O)CCCl
inactive: [1] | [2] | [3] | [4] | [5] | [6] | [7] | [8]

COC(=O)C1=C(C)NC(COC(N)=O)=C(C(=O)OC(C)C)C1c1cccc(Cl)c1Cl (configuration not stated)
active: [2] 33.5 µM | [5] 35.2 µM | [6] 25.5 µM | [8] 28.8 µM | [12] 7.88 µM
inactive: [1] | [3] | [4] | [7] | [9] | [10] | [11] | [13]

COc1cc(C)c(/C=C/C(C)=C/C=C/C(C)=C/C(=O)O)c(C)c1C
active: [2] 33.4 µM | [6] 36 µM
inactive: [1] | [3] | [4] | [5] | [7] | [8]

COC(=O)C1=C(C)NC(C)=C(C(=O)OCCN2CCN(C(c3ccccc3)c3ccccc3)CC2)C1c1cccc([N+](=O)[O-])c1 (configuration not stated)
active: [12] 23 µM
not listed: [14] | [15] | [16] | [17] | [18] | [19] | [20]
inactive: all other assays above

CC=C(C(=CC)c1ccc(O)cc1)c1ccc(O)cc1
inactive: [1] | [2] | [3] | [5] | [6] | [7]
active: [4] 4.02 µM | [8] 3.75 µM

O=C(O)c1ccccc1[N+](=O)[O-]
inactive: [1] | [3] | [4] | [5] | [7] | [8]
active: [2] 73.7 µM | [6] 86.4 µM

CC(O)COC(C)(C)C (configuration not stated)
inactive: [1] | [2] | [3] | [4] | [5] | [6] | [7] | [8]

CCCCC(=O)O[C@]1(C(=O)CO)[C@@H](C)C[C@H]2[C@@H]3CCC4=CC(=O)C=C[C@]4(C)[C@@]3(F)[C@@H](O)C[C@@]21C
active: [5] 38.7 µM
inactive: [1] | [2] | [3] | [4] | [6] | [7] | [8]
